# KB-V1 MDR tox: KB-V1 MDR subline cytotoxicity; KB-V1 MDR cells viability, CellTiter-Glo, 72 h; actives 3.4% (n = 400,000); Potency, µM (titrated, usually from 46.1 µM), hits mostly cytotoxic; AID 1347076; further: on the % scale 0 is the no-effect control and ±100 the full control effect; nearly all actives have a fitted effect of over 60% in size
#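 Compound-treated KB-V1 multidrug-resistant cells, 72 h, 37 degrees C; viability by CellTiter-Glo. Fitted qHTS curves give the values.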
# HT1080 IDH1KD tx: toxicity to HT-1080 IDH1 knockdown cells (counter line). HT-1080 IDH1 knockdown viability, ATP luminescence, 48 h. AID 686971. actives 2% (n = 360,000). Potency, µM (highest dose often 46.1 µM), without a hit: top-dose activity, negative = toxicity, usual class: cytotoxic;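 further: 0% = DMSO wells and -100% = cell-free medium wells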
#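 Cytotoxicity counter-line: IDH1KD HT-1080, 48 h, CellTiter-Glo. Curves classed by r2, magnitude and activity.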
# HT1080-NT tox: kills 2HG-producing HT-1080-NT fibrosarcoma cells; AID 686970; HT-1080-NT fibrosarcoma viability, CellTiter-Glo ATP luminescence, 48 h; actives 1.6% (n = 360,000); Potency, µM (top dose mostly 46.1 µM), inactives show at the highest dose activity, negative = less viability, most hits filed as cytotoxic;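 further: NT is the 2HG producing partner of a matched IDH1 knockdown line; 0% = DMSO-treated cells and -100% = media-only wells without cells; nearly all actives have a fitted effect of over 55% in size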
#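 Toxicity toward the 2HG-producing NT line was scored as %Activity, normalised to DMSO and no-cell wells, from CellTiter-Glo luminescence after 48 hours' treatment.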
# KB-3-1 cytotox: KB-3-1 parental cell cytotoxicity; KB-3-1 viability, CellTiter-Glo ATP luminescence, 72 h; Potency, µM (titrated, usually from 46.1 µM), most hits filed as cytotoxic; actives 1.4% (n = 400,000); AID 1347075; further: on the % scale 0 is the no-effect control and ±100 the full control effect; nearly all actives have a fitted effect of over 60% in size
#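 Cytotoxicity measured as CellTiter-Glo luminescence after 72 h at 37 C. Compound titrations were pinned onto drug-naive KB-3-1 parental adenocarcinoma cells grown in DMEM with 10% FBS, and normalized data fitted to concentration-response curves.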
# SW480 rereplic: induces DNA re-replication in SW480 colon adenocarcinoma cells; SW480 DNA re-replication, Hoechst DNA content imaging, 48 h; Potency, µM (doses to about 46.1 µM), without a hit: top-dose re-replication activation, actives largely listed as activators; actives 1.8% (n = 340,000); AID 624297; further: % of control where 0% means no effect; nearly all actives have a fitted effect of over 55% in size
#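 Readout is total intensity of Hoechst-stained nuclei, excited at 405 nm and collected at 500-530 nm. Compound treatment lasted 48 hr at 37 C in 5% CO2 before staining.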
# MCF10A rereplic: induces DNA re-replication in MCF 10a normal breast cells. MCF 10A DNA re-replication, Hoechst nuclear intensity, 48 h. Potency, µM (top dose mostly 46.1 µM), inactives show at the highest dose activity, positive = re-replication, usual class: activators. actives 2.9% (n = 350,000); further: % of control where 0% means no effect; nearly all actives have a fitted effect of over 50% in size
# Numbers without * were called inactive; i = inactive; u = inconclusive; x = not tested or not shown; ! = not active in a repeat; [ ] = remark or other dose. Sampled rows, rich in hits. Any-hit rate of the full collection: about 8%. The call rests on the fitted dose curve; in most records, active means well fitted curve in the direction sought with a large enough effect; inconclusive means small, poorly fitted or top-dose-only effect, or another doubt; inactive means no such curve, though single readings can be large; an effect the other way counts as inactive or inconclusive. Potency means the concentration at half of the fitted maximal effect.
SMILES,KB-V1 MDR tox,HT1080 IDH1KD tx,HT1080-NT tox,KB-3-1 cytotox,SW480 rereplic,MCF10A rereplic
N#CC1=C(N)OC2=C(CC/C2=C\c2ccccc2)C1c1ccccc1 (centres undefined),u,-21%,-21%,u,15µM*,5.8µM*
Oc1cc(-c2ccncc2)cc2cccnc12,u,x,x,10µM*,-6%,u
c1ccc(-c2nc(-c3nccc4ccccc34)oc2-c2ccccc2)cc1,i,9%,0%,i,7.3µM*,u
COc1ccc(-c2cc(C(F)(F)F)n3ncc(C(=O)N(C)Cc4ccccc4)c3n2)cc1,i,u,-11%,i,23µM*,u
COc1ccc2cc(CNc3ccc(C)cc3)c(=O)n(CC(=O)Nc3cccc(C(F)(F)F)c3)c2c1,i,x,x,i,x,x
O=C(C[C@H]1C[C@H](C(=O)N2CCOCC2)[C@@]2(CCC3CCCC3)c3[nH]c4cc(-c5ccco5)ccc4c3CCN2C1=O)NCc1cccc(C(F)(F)F)c1,16µM*,u,-30%,u,u,-10%
O=C(N/N=C/c1cccs1)c1ccc2ccccc2c1,u,-14%,u,21µM*,u,23µM*
O=c1[nH]c2ccccc2n1CCC1CCCCC1,18µM*,u,-14%,i,0%,u
CCCN(CCC)C(=O)C1CCN(c2cc(C)nc3c(-c4ccc(Cl)cc4)c(C)nn23)CC1,i,x,x,i,x,x
COc1ccc(S(=O)(=O)N(CC(=O)Nc2cccc(C(F)(F)F)c2)c2ccc(C)cc2)cc1,i,x,x,u,x,x
CC(=O)Nc1ccc(NC(=O)CN(c2ccc([N+](=O)[O-])cc2)S(=O)(=O)c2ccccc2)cc1,i,0%,-2%,i,2%,0%
O=c1c2ccccc2sn1-c1ccc(Cl)c(S(=O)(=O)N2CCOCC2)c1,u,x,x,i,x,x
COc1ccccc1NS(=O)(=O)c1ccc(N/N=C(\C)C(C)C)c([N+](=O)[O-])c1,12µM*,-8%,-4%,u,3%,-1%
COc1ccc(-n2cc(CNCCCn3ccnc3)c(-c3ccccc3Cl)n2)cc1,i,-16%,-16%,i,u,u
CCOC(=O)C1=C(C)NC(=O)NC1C (centres undefined),i,u,8%,i,0%,-2%
Cn1c(SCCOc2ccccc2)nnc1-c1ccc(NC(=O)CCc2ccccc2)cc1,i,x,x,i,x,x
CCCCc1nc2ccccc2n2c(-c3ccc(C)cc3)c3c(=O)n(C)c(=O)n(C)c3c12,i,x,x,i,x,x
C=CCc1ccc(OCCCN2CCCC(C)C2)c(OC)c1 (centres undefined),u,-13%,5%,i,u,16%
Cc1cnc(NC(=O)C2CC(=O)N(c3ccc4c(c3)OCCO4)C2)s1 (centres undefined),15µM*,-16%,0%,i,-3%,2%
Cc1ccc(S(=O)(=O)NCCNC(=O)c2ccccc2)cc1,i,1%,-1%,i,-2%,-3%
CCc1cc(-c2[nH]ncc2-c2ccc3c(c2)OCO3)c(O)cc1O,9.2µM*,u,u,i,9%,-14%
CC(=O)c1cccc(-c2cnc3c(NC=O)cc(-c4ccccc4F)cn23)c1,u,-23%,-24%,i,x,x
Cc1cc(C2CCCCC2)n(O)c(=O)c1,u,18µM*,8.2µM*,i,u,u
CCS(=O)(=O)N1CC(=O)N(c2ccccc2C)C(C)(C(=O)NC2CCCCC2)C1 (centres undefined),i,x,x,i,x,x
CCNS(=O)(=O)c1ccc(NS(=O)(=O)c2cc(C)ccc2C)cc1,i,-4%,-8%,i,1%,7%
SMILES,KB-V1 MDR tox,HT1080 IDH1KD tx,HT1080-NT tox,KB-3-1 cytotox,SW480 rereplic,MCF10A rereplic
O=C(c1ccc(S(=O)(=O)c2ccccc2Cl)c([N+](=O)[O-])c1)N1CCCCCC1,2.3µM*,-18%,-3%,u,u,u
Cc1ccc(NCCCn2cnc(C(=O)Nc3ccc(C)c(C)c3)n2)cc1C,u,-8%,1%,i,-7%,-1%
O=C(O)CC/C(=C\c1cc([N+](=O)[O-])ccc1Cl)c1nc2ccccc2s1,i,-11%,-10%,i,-2%,19%
CC(=O)Nc1ccc(S(=O)(=O)N(C)c2ccc(OCC(=O)Nc3ccccc3C(C)=O)cc2)cc1,u,-15%,-9%,i,10%,u
COc1ccc(C(=O)Nc2c(C)ccc3nsnc23)cc1[N+](=O)[O-],15µM*,21%,3%,i,-12%,8%
O=C1N=C(N2CCOCC2)S/C1=C\c1ccc(-c2ccccc2Cl)o1,i,10%,15%,i,13µM*,2.9µM*
CCc1ccc(NC(=O)N(Cc2ccc(C)cc2)Cc2cccn2-c2nnc(N3CCCC3=O)s2)cc1,i,x,x,i,x,x
C=CCn1c(SCc2ccc(C#N)cc2)nnc1-c1ccccc1,9.2µM*,5%,-10%,i,-8%,-3%
O=C(COc1ccccc1F)Nc1ccccc1C(=O)OCc1cc(=O)n2nc(C3CC3)sc2n1,i,x,x,i,x,x
COc1cc(OC)cc(C(=O)N[C@H](C(=O)OCc2cc(=O)oc3cc(C)ccc23)C(C)C)c1,3.7µM*,-1%,1%,i,0%,10%
Cc1nn(Cc2c(F)c(F)c(F)c(F)c2F)c(C)c1NC(=O)c1ccc(COc2ccccc2Cl)o1,2.6µM*,-13%,-1%,i,13%,16%
NC(=O)CSc1nc(C23CC4CC(CC(C4)C2)C3)nc2ccccc12,i,-1%,-2%,i,3%,u
CC(C)C(=O)NC(=S)Nc1ccc(S(=O)(=O)Nc2ccccc2)cc1,23µM*,15%,1%,i,u,u
Cc1cc(C)n(-c2nc(NCCCN(C)C)c3c4c(sc3n2)COC(C)(C)C4)n1,i,-25%,-14%,i,-6%[9.22 µM],2%
CCOc1ccc(OCC)c(NC(=O)CCc2nc3cccnc3n2-c2ccccc2)c1,i,x,x,i,x,x
CCC(CC)C(=O)Nc1cccc(C(=O)N2CCOCC2)c1,i,12%,1%,i,-5%,-3%
CC(C)c1ccc(NC(=O)[C@H](Cc2c[nH]c3ccccc23)NC(=O)[C@@H]2Cc3ccccc3CN2)cc1,i,-18%,-14%,u,u,21µM*
Cc1ccc(C)c2c1[nH]c1ccc([N+](=O)[O-])cc12,8.2µM*,u,-25%,u,-3%,20%
